From PubChem BioAssay
SW480 rerep: inducers of DNA re-replication in SW480 colon cancer cells. AID 624297. Potency, µM (series often up to 46.1 µM), most hits filed as activators. hit rate 1.8% among 340,000. SW480 DNA re-replication, Hoechst DNA content imaging, 48 h; also: nearly all actives have a fitted effect of over 55% in size
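Image-based DNA-content assay: after two days of treatment, nuclei were labelled with the DNA dye Hoechst and imaged, and hits were compounds raising the count of nuclei showing high fluorescence intensity.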
MCF10A rereplic: induces DNA re-replication in MCF 10a normal breast cells. Potency, µM (doses to about 46.1 µM), actives largely listed as activators. MCF 10A DNA re-replication, Hoechst nuclear intensity, 48 h. hit rate 2.9% among 350,000; also: nearly all actives have a fitted effect of over 50% in size
KB-3-1 tox: kills parental KB-3-1 adenocarcinoma cells; KB-3-1 viability, CellTiter-Glo ATP luminescence, 72 h; Potency, µM (titrated, usually from 46.1 µM), usual class: cytotoxic; hit rate 1.4% among 400,000; AID 1347075; also: nearly all actives have a fitted effect of over 60% in size
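Parental KB-3-1 viability, qHTS format: 72 h compound exposure, 37 °C; CellTiter-Glo; media-only wells and DMSO plates as controls; concentration-effect fits on corrected data.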
HT1080 IDH1KD tx: toxicity to HT-1080 IDH1 knockdown cells (counter line) | Potency, µM (titrated, usually from 46.1 µM), actives largely listed as cytotoxic | hit rate 2% among 360,000 | HT-1080 IDH1 knockdown viability, ATP luminescence, 48 h
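Viability of IDH1-knockdown HT-1080 fibrosarcoma cells was assessed by CellTiter-Glo after 48 h at 37 °C with titrated compound; concentration-effect curves were classified by fit quality and response size.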
HT1080NT lethal: kills 2HG-producing HT-1080-NT fibrosarcoma cells | HT-1080-NT fibrosarcoma viability, CellTiter-Glo ATP luminescence, 48 h | Potency, µM (titrated, usually from 46.1 µM), actives largely listed as cytotoxic | hit rate 1.6% among 360,000;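 also: NT is the 2HG producing partner of a matched IDH1 knockdown line; nearly all actives have a fitted effect of over 55% in size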
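HT-1080-NT fibrosarcoma cells (2HG-overproducing), 750 cells/well in RPMI with 5% FBS, dosed after 2 h and incubated 48 h at 37C. CellTiter-Glo luminescence normalized to DMSO and no-cell wells; concentration-response curves fitted and classed.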
KB-V1 MDR tox: KB-V1 MDR subline cytotoxicity; hit rate 3.4% among 400,000; KB-V1 MDR cells viability, CellTiter-Glo, 72 h; Potency, µM (doses to about 46.1 µM), hits mostly cytotoxic; also: nearly all actives have a fitted effect of over 60% in size
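KB-V1 cells (P-gp-expressing MDR subline of KB-3-1) in phenol-red-free DMEM with 10% FBS were exposed to library compounds over a concentration series for 72 h at 37 degrees C. Viability read by CellTiter-Glo luminescence; concentration-effect curves fitted after normalization.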
Each line names hits and unclear results; the compound was inactive in the other large screens. Compounds with a hit are over-represented: about 8% of the library has one in this group of screens. Calls follow the shape of the dose curve; as a rule, active = well fitted curve in the direction sought with a large enough effect; inconclusive = small, poorly fitted or top-dose-only effect, or another doubt; inactive = no such curve, though single readings can be large; an effect the other way counts as inactive or inconclusive.

COc1ccc(-c2ccnc(-c3ccc(O)cc3)n2)cc1	SW480 rerep 8.2µM, MCF10A rereplic 2.06µM, KB-3-1 tox 5.8µM, HT1080 IDH1KD tx 1.46µM, HT1080NT lethal 4.11µM, KB-V1 MDR tox 7.31µM
Cn1ncc(N=Cc2ccccc2)c1C(N)=O	KB-V1 MDR tox inconclusive
COC(=O)CCc1c(C)c(C(=O)c2cc(OC)c(OC)c(OC)c2)c2ccccn12	SW480 rerep 10µM, MCF10A rereplic inconclusive, HT1080 IDH1KD tx inconclusive, HT1080NT lethal inconclusive
Cc1nn(S(=O)(=O)c2ccc(C(C)C)cc2)c(C)c1S(=O)(=O)N1CCOCC1	none
COc1ccc(NC(=O)C2CCCCN2S(=O)(=O)c2ccc(F)cc2)c(OC)c1 (stereo unspecified)	KB-V1 MDR tox 5.8µM
C=CCn1c(Oc2cccc(C)c2)nc2c1c(=O)n(C)c(=O)n2C	none
CCN(CC)C(=O)CNC(=S)N(CCCN1CCOCC1)Cc1cccs1	KB-V1 MDR tox 7.3µM
O=C(COC(=O)c1cc(S(=O)(=O)N2CCCCC2)ccc1N1CCOCC1)c1ccc(Cl)cc1	SW480 rerep 6.5µM
COc1ccc2c(c1)[C@H]1[C@H](CO2)[C@H](c2ccccc2)[C@]2(C)C(=O)Nc3cc(Cl)ccc3C(=O)N12	SW480 rerep inconclusive, MCF10A rereplic 16µM
CCOc1ccc(-c2nnn(CC(=O)NCc3ccccc3)n2)cc1	SW480 rerep inconclusive, MCF10A rereplic inconclusive, KB-3-1 tox 6.51µM, KB-V1 MDR tox inconclusive
CN(CC(=O)Nc1cccc(F)c1)C(=O)/C=C/c1ccc(S(=O)(=O)N2CCCCCC2)cc1	HT1080 IDH1KD tx inconclusive, KB-V1 MDR tox 18µM
O=C(/C=C/c1ccccc1)c1ccccn1	SW480 rerep inconclusive, MCF10A rereplic 18.4µM, HT1080 IDH1KD tx inconclusive, HT1080NT lethal inconclusive
COc1ccc(C(=O)N2CCOC2CNC(=O)C(=O)NCc2ccc(C)cc2)cc1 (stereo unspecified)	KB-V1 MDR tox inconclusive (no result: SW480 rerep, MCF10A rereplic)
CC1(c2nnc(-c3ccccc3)o2)CC(c2ccc([N+](=O)[O-])cc2)=NO1 (stereo unspecified)	KB-3-1 tox 10µM, KB-V1 MDR tox 21µM
O=C(N/N=C/C1=Cc2ccccc2OC1)c1ccncc1	SW480 rerep 18µM, MCF10A rereplic inconclusive
O=C(Nc1ccccc1)NC(Cc1ccc(O)cc1)C(=O)O (stereo unspecified)	none
COc1ccc(-c2cc(NC=O)c3ncc(-c4cccc(C(F)(F)F)c4)n3c2)c(OC)c1	KB-3-1 tox inconclusive, HT1080 IDH1KD tx 13µM, HT1080NT lethal inconclusive, KB-V1 MDR tox inconclusive (no result: SW480 rerep, MCF10A rereplic)
O=C(O)COc1ccc2oc3c(c2c1)CCCC3	MCF10A rereplic 2.1µM
O=C(Nc1ccc2c(c1)nc1n2CCSC1)c1ccccc1	KB-3-1 tox inconclusive, KB-V1 MDR tox 13µM
Cn1cc(CN2CCC(C(=O)NC(c3ccc(F)cc3)c3ccc4ccccc4n3)CC2)c2ccccc21 (stereo unspecified)	KB-3-1 tox inconclusive, HT1080 IDH1KD tx 16µM, HT1080NT lethal 23µM, KB-V1 MDR tox inconclusive (no result: SW480 rerep, MCF10A rereplic)
CCOc1ccc(CCNC(=O)C2Cc3ccccc3N2C(=O)CC)cc1OCC (stereo unspecified)	none (no result: SW480 rerep, MCF10A rereplic, HT1080 IDH1KD tx, HT1080NT lethal)
O=C(Nc1ccc(Cl)cc1)N1CCSC1=NCc1ccccc1	none
COCCNC(=O)Nc1ccc2nc(-c3cccs3)c(-c3cccs3)nc2c1	SW480 rerep inconclusive, MCF10A rereplic 23µM
COc1ccc(NC(=O)CCN2CCN(S(=O)(=O)c3cc(Cl)ccc3Cl)CC2)cc1	none
CCOC(=O)N1CCC(N2Cc3cccc(C(=O)N4CCN(c5cccc(C)c5C)CC4)c3C2=O)CC1	none
CC1(N2CCOCC2)CC2(O)C(=[N+]1[O-])CCc1c2no[n+]1[O-] (stereo unspecified)	none
Cc1nc(NC(=O)c2ccco2)sc1-c1csc(Nc2ccc(Cl)cc2Cl)n1	SW480 rerep inconclusive, MCF10A rereplic 16.4µM, HT1080 IDH1KD tx inconclusive, HT1080NT lethal inconclusive, KB-V1 MDR tox inconclusive
Cc1ccc(CSc2nnc(-c3cccc(S(=O)(=O)N4CCOCC4)c3)n2CC(C)C)cc1	KB-3-1 tox 23µM, KB-V1 MDR tox 4.6µM
O=C(COC(=O)c1cc([N+](=O)[O-])ccc1N1CCOCC1)NCc1ccccc1	none (no result: SW480 rerep, MCF10A rereplic)
COc1ccc(C)cc1NC(=O)CN1C(=O)c2cccc3cccc1c23	SW480 rerep inconclusive, MCF10A rereplic 15µM
COc1ccc(-c2nc(-c3ccc(NC(=O)c4ccc(Br)o4)cc3)no2)cc1OC	MCF10A rereplic 2.6µM, HT1080 IDH1KD tx inconclusive, HT1080NT lethal inconclusive
O=C1CC(/C=C/c2ccc(Cl)cc2)=Nc2ccccc2N1	SW480 rerep inconclusive, MCF10A rereplic inconclusive, KB-3-1 tox inconclusive, HT1080NT lethal inconclusive, KB-V1 MDR tox inconclusive
Cc1ccc(Oc2ccccc2/C=C2\SC(=O)N(C)C2=O)cc1	SW480 rerep inconclusive, KB-V1 MDR tox 16.4µM
CC(=O)c1ccc2c3c(cc(C)c2c1)CCCC3	MCF10A rereplic 21µM, HT1080NT lethal inconclusive
COc1ccc(OCCN2CCC(C(=O)NC(c3ccccc3)c3ccc4ccccc4n3)CC2)cc1 (stereo unspecified)	KB-3-1 tox inconclusive, HT1080 IDH1KD tx inconclusive, HT1080NT lethal inconclusive (no result: SW480 rerep, MCF10A rereplic)
CC1NC(=S)N(C2CCCCC2)C1=O (stereo unspecified)	MCF10A rereplic inconclusive
Cc1ccc(S(=O)(=O)N(C)c2ccc3c(c2)C(=O)c2ccccc2-3)cc1	KB-3-1 tox inconclusive, KB-V1 MDR tox 21µM (no result: SW480 rerep, MCF10A rereplic)
COc1ccc(NC(=O)COC(=O)[C@@H]2CCCN2S(=O)(=O)c2ccccc2F)c(OC)c1	none
O=C(Nc1nc2c(s1)CN(Cc1ccccc1)CC2)c1cccc(S(=O)(=O)N2CCc3ccccc32)c1	SW480 rerep 16.4µM, MCF10A rereplic 10.3µM, KB-3-1 tox inconclusive, KB-V1 MDR tox 6.51µM
CCOC(=O)c1c[nH]c2c3c(ccc2c1=O)CCCC3	KB-V1 MDR tox inconclusive
COc1ccc(C(=O)C[n+]2cn(C(F)F)c3ccccc32)c(F)c1	MCF10A rereplic inconclusive, HT1080 IDH1KD tx inconclusive, HT1080NT lethal 21µM
COc1cccc(Nc2nc(C(N)CO)cs2)n1 (stereo unspecified)	none (no result: SW480 rerep, MCF10A rereplic)
CC(C)Cn1c(SCC(N)=O)nnc1-c1cccc(S(=O)(=O)N2CCOCC2)c1	none
Cc1cc(C(=O)Nc2ccccc2Cc2ccccc2)no1	none
